Experimental data reported in PubChem BioAssay AID1509 (The Scripps Research Institute Molecular Screening Center, 2009).
About 770 (0.35%) of roughly 220,000 compounds were called active. Cut-off read from the data, not from the text of the source: active = activation above about 11%; inactive = the rest. Shown is part of a subset that was picked to be rich in actives. Where a SMILES comes first, the peptide text is derived from it. [ ]: non-standard residue; d: D form. ξ: configuration not given here. ξM = CSCCC(N)C(=O)O

The compounds below were run against Sphingosine 1-phosphate receptor 4 (Homo sapiens) (UniProt O95977) (assay: S1P4 receptor agonists, primary screen, cell-based (AID 1509;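 note: 0% = DMSO vehicle and 100% = reference agonist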)). Settings: S1P4-expressing cell line, agonist reporter assay; at 4.98 µM; active compounds read high.
Sphingosine 1-phosphate receptor 4 (Homo sapiens), sequence (O95977 whole entry, looked up): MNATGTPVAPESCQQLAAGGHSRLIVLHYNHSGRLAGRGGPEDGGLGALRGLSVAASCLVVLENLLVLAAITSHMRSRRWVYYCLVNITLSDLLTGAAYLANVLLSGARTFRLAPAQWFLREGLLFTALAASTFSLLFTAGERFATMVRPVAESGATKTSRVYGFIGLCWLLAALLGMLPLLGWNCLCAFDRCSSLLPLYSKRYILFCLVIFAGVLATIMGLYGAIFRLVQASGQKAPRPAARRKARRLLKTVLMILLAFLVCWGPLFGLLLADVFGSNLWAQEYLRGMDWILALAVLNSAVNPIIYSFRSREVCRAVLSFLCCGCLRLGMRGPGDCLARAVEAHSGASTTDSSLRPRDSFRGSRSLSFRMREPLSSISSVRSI

activation, inactive:
CC(Oc1ccc(-c2ccccc2)c(F)c1)c1ccn(S(=O)(=O)c2cccc3ccccc23)n1 (configuration not stated) -2.56%
COc1ccccc1CNC(=O)c1cc(=O)c2ccccc2o1 0.7%
O=C(Cn1nnc2ccccc2c1=O)NCc1ccc(Cl)cc1 -1.75%
CCn1c(Cc2ccccc2)nnc1SCC(=O)Nc1ccccc1 -2.58%
CC(=O)c1c(N2CCN(c3ccc(F)cc3)CC2)nc(=S)n(-c2ccccc2)c1C 0.51%
COc1ccccc1N1N=C(c2cccs2)CC1c1ccccc1 (configuration not stated) 7.12%
Cc1ccc(NC(=O)N2CCSc3ccccc32)cc1 0.59%
Cc1ccc(N2C(=O)C(Cc3ccccc3)NC2=S)cc1 (configuration not stated) -4.7%
C=CCNC(=O)c1ccccc1NC(=O)c1ccc(Cl)c(S(=O)(=O)Nc2cccc(C)c2C)c1 2.53%
COc1ccc(CCNC(=O)C(Sc2ccccn2)c2ccccc2)cc1OC (configuration not stated) -2.85%
CCCNC(=O)c1ccccc1NC(=O)CSCc1ccc(OC)cc1 1.75%
Cc1ccc(/C([O-])=C(/C(=S)NCc2ccco2)[n+]2ccccc2)cc1[N+](=O)[O-] 0.47%
Cc1ccc(-n2c(C)cc(C(=O)CN3C(=O)C(=O)N(C4CCCC4)C3=O)c2C)cc1 0.78%
O=C(Nc1ccc(Br)cc1)c1cccc(NC(=O)C2C3CC4OC(=O)C2C4C3)c1 (configuration not stated) 1.27%
Cc1noc(C)c1COC(=O)Cn1c(C)nc2ccccc21 -0.11%
COCCN(CCOC)S(=O)(=O)c1ccc(/C(O)=C(\C#N)c2nc3ccccc3[nH]2)cc1 0.35%
CC1CCCN(CC(O)COc2ccc3c(c2)OCO3)C1 (configuration not stated) 0.61%
Cc1cc(C)c(C#N)c(SCc2ccccc2C(=O)O)n1 0.52%
CCc1ccc(NC(=O)N[C@H](C(=O)O)C(C)CC)cc1 (some centres not stated) -0.3%
Cc1cc(C)cc(NC(=O)Cn2cnc3c(nnn3Cc3ccc(F)cc3)c2=O)c1 -0.07%
CSCc1ccc(C(=O)Nc2cc(C)cc(C)c2)cc1 0.79%
CCOc1cc(N2CCOCC2)c(OCC)cc1NC(=O)C1=NN(c2cccc(C)c2)C(=O)CC1 0.94%
Cc1ccc(C(=O)NC(=S)Nc2ccccc2C)cc1 1.14%
CN(C)S(=O)(=O)c1cc(NC(=O)CN2C(=O)NC3(CCCc4ccccc43)C2=O)ccc1Cl (configuration not stated) 0.63%
COc1ccc(-c2cn3ccc(C)cc3n2)cc1 0.65%
Cc1cc(C)cc(Oc2nc3c(C)cccn3c(=O)c2/C=C(\C#N)C(=O)NC2CCS(=O)(=O)C2)c1 (configuration not stated) 2.53%
Cc1noc(C)c1COC(=O)c1cc2ccccc2cc1O -2.59%
CCOc1ncccc1C(=O)N(CC)CC(=O)Nc1ccc(NC(C)=O)cc1 0.47%
Cn1nnnc1SCC(=O)NNC(=O)c1ccc(Br)cc1 0.67%
Cn1nnnc1NCc1ccc(Cl)c(Cl)c1 0.14%
Cn1c(=O)c2c(nc(N3CCOCC3)n2CCNC2=NCCC2)n(C)c1=O -3.47%
Cc1ccc(NC(=O)CC2C(=O)N(Cc3ccccc3)C(=S)N2NC(=O)c2cccc(F)c2)c(C)c1 (configuration not stated) 2.02%
FC(F)(F)c1ccnc(Oc2ccc(C3=NCCS3)cc2)c1 -0.27%
Cc1cc(CNC(=O)c2cccc([N+](=O)[O-])c2)c2ccccc2n1 1.06%
COC(=O)[C@H](CCSC)NC(=O)Nc1ccc(OC)cc1 0.47%
Cc1csc(/N=C/N(C)C)c1C#N 0.51%
CC(C)(C)C1CCC(C(=O)Nc2cccnc2)CC1 (configuration not stated) -0.6%
NC(=O)c1ccc(-c2csnn2)cc1 -0.31%
Cc1ccc(CSc2nnc(-c3cnccn3)n2C)cc1 -0.85%
COc1ccc(CN2CN(C3CCCC3)CSC2=S)cc1 -0.49%
CNS(=O)(=O)c1ccc(NC(=O)C2CC(=O)N(c3ccc(Cl)cc3)C2)cc1 (configuration not stated) -4.58%
CC(C)c1ccc(NC(=S)NC2CC3C=CC2C3)cc1 (configuration not stated) -1.16%
COc1ccc(CCn2c(NN=C3CCCC3)nc3c2c(=O)[nH]c(=O)n3C)cc1 -1.13%
Cc1cc(C(=O)NNC(=O)CCC2CCCCC2)c(C)o1 0.49%
CC(=O)Nc1ccc(S(=O)(=O)N2CCN(c3ccc([N+](=O)[O-])c(NCCN4CCOCC4)c3)CC2)cc1 0.49%
O=C(/C(=C/c1cccc(Cl)c1)c1nc2ccccc2[nH]1)c1ccccc1 -0.48%
O=C(CSc1ccccc1)Nc1cc(Cl)ccc1Oc1ccccc1 0.59%
O=C1COc2ccc(C(=O)COC(=O)C3CC(O)CN3S(=O)(=O)c3ccc(Cl)cc3)cc2N1 (configuration not stated) 1.17%
Cc1ccccc1N1CCN(Cc2nc(Cc3ccccc3F)no2)CC1 0.64%
Cc1cc2c(cc1C)N(Cc1ccccc1)C1=NCCCN12 -0.25%
N#Cc1c(NC(=O)C2CC(Cl)=CCC2C(=O)O)sc2c1CCCCC2 (configuration not stated) 0.41%
Nc1cccc(S(=O)(=O)Nc2ccc(SC(F)F)cc2)c1 1.21%
CCCCCc1nnc(NC(=O)c2ccc(=O)n(C)n2)s1 0.34%
CCOC(=O)/C=c1\s/c(=C\c2ccc(C#N)cc2)c(=O)n1CC(=O)Nc1cccc(C)c1C -0.03%
COc1ccc(CCNC(=O)COC(=O)Cc2cc(OC)c(OC)c(OC)c2)cc1 -1.28%
N#Cc1ccccc1Sc1ccccc1C(=O)OCC(=O)NC1CCCCC1 2.4%
COc1ccccc1C1CC(=O)n2c(nc(-c3ccccc3)c2-c2ccccc2)S1 (configuration not stated) -1.26%
O=C(O)CCn1cc(/C=C/C(=O)c2ccc(Cl)cc2)c(-c2cccc(Br)c2)n1 0.7%
O=C(OCc1ccc([N+](=O)[O-])cc1)c1ccccn1 -1.16%
Cc1nn(-c2ccccc2)c(Cl)c1/C=C/C(=O)c1ccc(O)cc1 4.66%
CCOC(=O)COc1nc(C)cc(C(F)(F)F)c1C#N -0.16%
COc1ccc(NC(=O)C(=O)NCC(=O)Nc2cccc(C(F)(F)F)c2)cc1 0.93%
O=C(O)/C=C/c1ccc(S(=O)(=O)N2CCCCCC2)cc1 1.37%
CCC(C)NC(=O)N[C@@H](CCSC)C(=O)O (some centres not stated) 1.44%
COc1ccc(NC(=O)CSc2ncnc3[nH]ncc23)cc1 -1.23%
CCN(CC)C(=O)Cn1cc(S(=O)(=O)CC(=O)NCc2ccc3c(c2)OCO3)c2ccccc21 -1.22%
CCn1c(CNC(=O)c2ccco2)nnc1SCC(=O)Nc1cccc(F)c1 1.91%
N/C(=N\OC(=O)c1ccc([N+](=O)[O-])cc1)c1ccccn1 -0.02%
CC(=O)Nc1ccc(NC(=O)CSc2ncnc3c2cnn3Cc2ccccc2)cc1 -0.48%
O=C(COC(=O)c1ccco1)NCc1ccc(Cl)cc1 0.62%
COc1ccc(C(=O)N2CCc3cc(OC)c(OC)cc3C2c2cccc([N+](=O)[O-])c2)cc1 (configuration not stated) 0.65%
O=[N+]([O-])c1ccc2[nH]c3c(c2c1)CCCC3O (configuration not stated) 0.79%
Cc1c(C(=O)Nc2cccc(-c3nnc4n3CCCCC4)c2)oc2ccccc12 2.38%
Cc1cc(C)c(C#N)c(SCC(=O)Nc2ccccc2)n1 2.39%
COCCNC(=O)c1ccc(-n2c(SCc3cccnc3)nc3ccccc3c2=O)cc1 1.25%
O=C(CN1CCN(S(=O)(=O)c2ccc(Cl)s2)CC1)NCc1ccc(Cl)cc1 0.73%
CCN(CC)CCNC(=O)c1sc2ncn(CC(=O)Nc3ccc(C)c(Cl)c3)c(=O)c2c1C -1.34%
COc1ccc(C2CC(c3cccs3)=NN2c2nc(C)c(C(C)=O)s2)cc1OC (configuration not stated) 2.99%

activation, active:
CC(C)C(c1nnnn1C(C)(C)C)N1CCN(Cc2cccnc2)CC1 (configuration not stated) 12.3%
CCCCCNC(=O)c1cccnc1SCC(=O)Nc1ccccc1OC 19.3%
N/C(=N\OC(=O)Cc1ccc([N+](=O)[O-])cc1)c1ccccn1 15.5%
O=C(CSc1nncn1-c1cccnc1)N1CCOCC1 44.7%
O=C(CSc1ccc(-c2ccc(F)cc2)nn1)Nc1ccc2c(c1)OCCO2 57.3%
COC(=O)CNC(=O)C(CCSC)NC(C)=O (configuration not stated) (Ac-[ξM]-Gly-OMe) 29.1%
CC(=O)Nc1ccccc1NC(=O)c1cc(C)cc(C)c1 52.2%
CC(=O)Nc1ccc(SCC(=O)Nc2ccccc2Oc2ccccc2)cc1 13.2%
Cc1cc(C)nc(N(C#N)CC(=O)Nc2ccccc2)n1 14.7%
CCOc1ccc(-c2nnc(-c3ccco3)o2)cc1 13.2%
COc1ccc(-n2c(C)cc(C(=O)CN3C(=O)NC4(CCc5ccccc54)C3=O)c2C)cc1 (configuration not stated) 16.1%
CNC(=O)c1[nH]cnc1C(=O)N[C@@H](CC(C)C)C(=O)OCc1ccccc1 30.9%
CC1CCCC(NC(=O)COC(=O)[C@@H]2CC(O)CN2S(=O)(=O)c2ccc3c(c2)OCCO3)C1C (some centres not stated) 194%
COC(=O)[C@@H]1CC[C@H](C)[C@@H](c2ccc(C)cc2)N1C(=O)c1ccc(/C=N/O[C@H](C)c2cn([C@@H]3COC[C@H]3O)nn2)cc1 44.7%
